This note sets out measurements from PubChem BioAssay.

Where “and” joins values, the source holds several entries; their conditions need not be identical. Identical values can stand only once. A number with no mark means an inactive call.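 How the source made its calls: active means compounds whose cell count with miR-34 switched on is under 0.7 times the count with it off; inactive means the rest.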

This test is described as follows: sensitizers of A549 cells to miR-34 induction, primary screen, imaging, A549 dox-inducible miR-34, nuclei and caspase counts (AID 1347080). Further: test concentration not given here. Conditions: A549 miR-34 inducible, Hoechst nuclei count, 48 h; hits give low values; cell number ratio, induced over uninduced.
`N#C/C(=C\c1ccc(O)c(O)c1)C(=O)c1ccc(O)c(O)c1`: the fold change was 0.979.
`N=C(N)SCCc1cccc(CCSC(=N)N)c1`: the fold change is 1.01.
For `COC(=O)[C@H]1[C@H]2C[C@@H]3c4[nH]c5cc(OC)ccc5c4CCN3C[C@H]2C[C@@H](OC(=O)/C=C/c2cc(OC)c(OC)c(OC)c2)[C@@H]1OC`, the fold change is 0.865.
In the case of `Oc1ccc(Cn2cc[nH]c2=S)cc1` it was 0.942; in that of `CNc1ncnc2c1ncn2[C@H]1C[C@H](OP(=O)(O)O)[C@@H](COP(=O)(O)O)O1`, 1.08; in that of `Cc1nc(N=Nc2cc(S(=O)(=O)O)c3cc([N+](=O)[O-])cc(S(=O)(=O)O)c3c2)c(COP(=O)(O)O)c(C=O)c1O`, 1.02.
With `COc1c(N2CC3CCCNC3C2)c(F)cc2c(=O)c(C(=O)O)cn(C3CC3)c12` (stereo not given), the fold change is 0.906.
In the case of `NC(=S)c1ccc[n+]([C@@H]2O[C@@H](COP(=O)([O-])OP(=O)(O)OC[C@H]3O[C@@H](n4cnc5c(N)ncnc54)C(OP(=O)(O)O)[C@H]3O)C(O)C2O)c1` (stereo not given in full) it was 0.943; in that of `Cc1ccc2c(c1)C(N1CCN(C)CC1)=Nc1cccnc1N2`, 1; in that of `NC(N)=N[C@@H](CCC(=O)O)C(=O)O`, 0.954 and 0.929.
With `COc1cc(=O)n(C)c2c(OCC(O)C(C)(C)O)cccc12` (stereo not given), the fold change is 0.801.
The value for `N=S(=O)(O)Cc1noc2ccccc12` was 0.955; that for `O=C(O)CCC/C=C\C[C@@H]1[C@@H](/C=C/[C@H](O)C2Cc3ccccc3C2)[C@@H](F)C[C@@H]1O` was 0.962 and 0.866.
Consider `Cc1ccc(NC(=O)CCCCCC(=O)Nc2ccccc2N)cc1`, for which the fold change is 1.01.
Regarding `N=C(N)c1ccc(OCCCCCOc2ccc(C(=N)N)cc2)cc1` (tested in a mixture with another compound), the fold change was 1.03.
Consider `NCCC1CCCC(CCN)N1` (stereo not given), for which the fold change was 1.09.
In the case of `Nc1ccn([C@@H]2O[C@H](CO)[C@@H](O)[C@@H]2O)c(=O)n1` it was 0.984; in that of `CCCCCC(O)c1cccc(OCc2ccc3ccccc3n2)c1` (stereo not given), 0.911 and 0.978.
Regarding `N=c1c[n+](N2CCOCC2)[n-]o1`, the fold change was 1 and 0.984.
As for `Nc1ccccc1NC(=O)CCCCCCC(=O)Nc1ccccc1`, the fold change was 1.01.
The value for `N=c1ccn2c(n1)OC1[C@@H](O)[C@@H](CO)O[C@H]12` (stereo not given in full) was 1.14; that for `CCOC(=O)C12CC1/C(=N/O)c1ccccc1O2` (stereo not given) was 1.06; that for `C#C[C@]1(O)CCC2C3C(C)CC4=C(CCC(=O)C4)C3CC[C@@]21C` (stereo not given in full) was 0.909.
In the case of `O=C(O)CCC(=O)N1CCCC1C(=O)O` (stereo not given), the fold change is 0.97.
As to `N.N.N.N.N.N.N.N.N.N.N.N.N.N.O.O.[Cl-].[Cl-].[Cl-].[Cl-].[Cl-].[Cl-].[Ru+4].[Ru+5].[Ru+5]`, the fold change is 1.03.
For `O=C1O/C(=C/Br)CCC1c1cccc2ccccc12` (stereo not given), the fold change was 0.964.
On to `NC[C@H]1O[C@@H](n2cnc3c(N)ncnc32)[C@H](O)[C@@H]1O`, for which the fold change is 1.07.
With `CC[C@@]1([C@@H]2O[C@@H]([C@H]3O[C@@](O)(CO)[C@H](C)C[C@@H]3C)C[C@@H]2C)CC[C@H]([C@]2(C)CC[C@]3(C[C@H](O)[C@@H](C)[C@@H]([C@@H](C)[C@@H](OC)C(C)C(=O)O)O3)O2)O1` (stereo not given in full), the fold change is 1.05.
As to `CN(C)C(=O)/N=N/C(=O)N(C)C`, the fold change is 1.04.
Regarding `N#C/C(=C\c1ccc(O)c(O)c1)C(=O)NCCCNC(=O)/C(C#N)=C/c1ccc(O)c(O)c1`, the fold change was 0.987.
The value for `CCC[C@@H]1C[C@@H](C(=O)N[C@@H]([C@H]2O[C@H](SC)[C@H](O)[C@@H](O)[C@@H]2O)[C@@H](C)O)N(C)C1` was 0.982 and 0.853.
For the compound `COc1c2c(nc3ccccc13)OC(C(C)(O)CO)C2` (stereo not given), the fold change was 0.919.
`CC[C@@H]1Cc2cc(O)ccc2C2=C1c1ccc(O)cc1C[C@H]2CC`: the fold change is 1.3.
Regarding `C[N+](C)(C)CCOP(=O)(O)OP(=O)([O-])OC[C@H]1O[C@@H](n2ccc(N)nc2=O)C(O)[C@H]1O` (stereo not given in full), the fold change is 1.01.
In the case of `CCSC(N)=Nc1ccc(C(F)(F)F)cc1` it was 1.02; in that of `Nc1nc(SCc2ccc([N+](=O)[O-])cc2)c2ncn([C@@H]3O[C@H](CO)[C@H](O)C3O)c2n1` (stereo not given in full), 1.08.
In the case of `NCCC(=O)NCCc1cnc[nH]1`, the fold change was 0.903.
`CC(=O)O[C@H]1CC2(C)[C@@H](C[C@@H](O)[C@H]3[C@@]4(C)CC[C@@H](O)[C@@H](C)[C@@H]4CC[C@@]32C)C1=C(CCC=C(C)C)C(=O)O` (stereo not given in full): the fold change was 0.982.
`O[C@@H]1[C@@H](O)C=C2CCN3Cc4cc5c(cc4[C@H]1C23)OCO5` (stereo not given in full): the fold change was 0.89.
As for `NC(N)=[N+]1CCc2ccccc2C1`, the fold change is 1.01.
